Assay outcomes (PubChem BioAssay)
Rab9 prom act: activators of Rab9 promoter. hit rate 2.8% among 320,000. Potency, µM (doses to about 9.22 µM), inactives show at the highest dose activation, negative = inhibition, most hits filed as activators. Huh7 Rab9 promoter-luciferase reporter, luminescence, 24 h. AID 485297; note: % of control where 0% means no effect; nearly all actives have a fitted effect of over 60% in size
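Huh7 reporter line, Rab9 promoter upstream of luciferase. Compound exposure 24 h at 37 °C in reduced-serum medium with 10% FBS. Read-out: luminescence.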
NPC1 promoter act: NPC1 promoter activation | hit rate 2.4% among 320,000 | Huh7 NPC1 promoter luciferase reporter, 24 h | Potency, µM (series often up to 9.22 µM), for inactives: top-dose activation, hits mostly activators; note: % of control where 0% means no effect; nearly all actives have a fitted effect of over 60% in size
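NPC1 promoter–luciferase Huh7 cells; 24 h compound; luminescence.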
ELG1 repair inh: blocks ELG1-dependent DNA repair in HEK293T cells; HEK293T ELG1-luciferase reporter, luminescence, 16 h; DNA damage induced by 5-fluorouridine; Potency, µM (top dose mostly 46.1 µM), for the others: at the highest dose activity change, negative = inhibition, actives largely listed as inhibitors; hit rate 2.3% among 330,000; AID 504467; note: % is set by controls: 0 for no effect and ±100 for the full control effect; nearly all actives have a fitted effect of over 55% in size
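Step one: seed 2,000 cells per well. Step two: pin-transfer compound or DMSO alongside 5-fluorouridine. Step three: incubate 16 hr, 37 °C, 5% CO2. Step four: add ONE-Glo, wait 30 min, read luminescence.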
ELG1 genotoxic: induces genotoxicity in HEK293T cells with luciferase-tagged ELG1 | HEK293T ELG1-luciferase reporter, luminescence, 16 h | hit rate 1.3% among 330,000 | Potency, µM (doses to about 46 µM), for inactives: at the top dose activity change, positive = activation, actives largely listed as activators; note: % of control where 0% means no effect; nearly all actives have a fitted effect of over 60% in size
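HEK293T cells expressing luciferase-tagged ELG1 were exposed to compound or DMSO vehicle for 16 hr at 37 °C and 5% CO2. Luciferase activity was then measured with ONE-Glo after 30 min at room temperature.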
FLuc modulator: firefly luciferase modulation, counter-screen for miR-21 project | Potency, µM (series often up to 57.5 µM), inactives show at the top dose activity change, negative = inhibition, usual class: inhibitors | purified FLuc, Km substrates, luminescence inhibition | AID 588342 | hit rate 6.9% among 360,000;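 note: plate controls were vehicle for no effect and reference inhibitor for full effect; nearly all actives have a fitted effect of over 55% in size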
Target sequence (P08659 whole entry, looked up): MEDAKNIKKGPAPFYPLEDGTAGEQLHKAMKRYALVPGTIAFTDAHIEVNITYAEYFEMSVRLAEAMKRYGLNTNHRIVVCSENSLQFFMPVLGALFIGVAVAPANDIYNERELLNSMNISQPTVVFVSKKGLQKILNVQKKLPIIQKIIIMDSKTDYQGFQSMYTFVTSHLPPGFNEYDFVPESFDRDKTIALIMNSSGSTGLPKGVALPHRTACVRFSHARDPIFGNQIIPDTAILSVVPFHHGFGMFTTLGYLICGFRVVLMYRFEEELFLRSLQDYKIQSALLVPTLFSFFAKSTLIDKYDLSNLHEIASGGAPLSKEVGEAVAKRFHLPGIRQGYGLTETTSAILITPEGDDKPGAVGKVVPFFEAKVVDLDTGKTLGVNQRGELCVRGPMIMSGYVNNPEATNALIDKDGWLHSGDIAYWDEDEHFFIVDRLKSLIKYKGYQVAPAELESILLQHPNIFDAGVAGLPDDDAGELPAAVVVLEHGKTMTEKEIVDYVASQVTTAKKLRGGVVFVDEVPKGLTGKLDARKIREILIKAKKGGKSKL
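Purified P. pyralis luciferase, 10 nM final, with Km-level 10 uM D-luciferin and 10 uM ATP in 50 mM Tris acetate pH 7.5, 10 mM Mg acetate, 0.01% Tween-20, 0.05% BSA; 6-point qHTS titration about 60 µM downward; luminescence read.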
SMN2 splice up: increases expression of the SMN2 splice variant; hit rate 2.8% among 210,000; HEK293 SMN2-luciferase splicing reporter, luminescence, 30-36 h; AID 1458; Potency, µM (titrated, usually from 46.1 µM), for the others: top-dose activity change, positive = activation, usual class: activators; note: % of control where 0% means no effect; nearly all actives have a fitted effect of over 55% in size
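qHTS luciferase splicing reporter: luminescence rises when SMN2 exon 7 is included in transfected HEK293 cells. Compound exposure lasted 30-36 h at 37C, with 4.5 mM final sodium butyrate as control, followed by a ONE-Glo read.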
* marks the source's active call; other numbers are inactive results; ? = inconclusive; . = no result given. Hits are enriched below; roughly 9.2% of the tested compounds scored in any of these assays. Calls come from the whole dose curve; as a rule, active = well fitted curve in the direction sought with a large enough effect; inconclusive = small, poorly fitted or top-dose-only effect, or another doubt; inactive = no such curve, though single readings can be large; an effect the other way counts as inactive or inconclusive. Potency is the fitted concentration of half-maximal effect.

SMILES	Rab9 prom act	NPC1 promoter act	ELG1 repair inh	ELG1 genotoxic	FLuc modulator	SMN2 splice up
COCc1nnc(NC(=O)c2ccc(OC)cc2OC)s1	2.5µM*	2.5µM*	?	8.2µM*	8.5µM*	11µM*
O=C(Nc1ccc(Cl)cc1)Nc1cc([N+](=O)[O-])ccc1F	-1%	1%	13µM*	-13%	?	-16%
CC(C)c1ccc2[nH]c3c(c2c1)CCC/C3=N\NC(=O)c1ccncc1	-8%	-6%	18µM*	-16%	-2%	.
CCOc1ccc(C=NNC(=O)c2ccc(-n3cnnn3)cc2)cc1	.	.	?	-2%	.	.
COc1ccc(CCN2C(=O)CN(C3CCC(C)CC3)C(=O)C2c2ccc(OC(C)C)c(OC)c2)cc1OC (centres undefined)	.	.	.	.	1%	.
Cc1ccc2c(c1)N(CCC(=O)NCCCN1CCCC1)C(=O)C(C)O2 (centres undefined)	2%	-1%	?	0%	-3%	.
COc1ccc(C)cc1NC(=O)CSc1nnc2ccc(-c3cccnc3)nn12	-3%	-1%	7%	-3%	-1%	.
O=C(c1cccc(-c2nnc(-c3ccccc3)o2)c1)N1CCCCCC1	?	?	19%	?	17µM*	?
CSc1ncccc1C(=O)OCC(=O)c1cc(C)n(CC2CCCO2)c1C (centres undefined)	0.4µM*	1.1µM*	?	?	0.6µM*	.
C=C1CSc2nc(=O)c3c4c(sc3n21)CCC4	0%	2%	21µM*	-7%	2%	-3%
COc1ccc(/C(N)=N/OC(=O)CSc2ccccc2)cc1OC	17%	27%	?	18µM*	24µM*	12%
Cc1ccc(CSc2nc3cccnc3n2Cc2ccc(C(=O)NCc3ccco3)cc2)cc1	.	.	.	.	0.6µM*	.
CC(NC(=O)CCN1N=C(c2ccccc2)CCC1=O)c1ccc2c(c1)OCCO2 (centres undefined)	5%	7%	-16%	-4%	3%	13%
O=C(CCS(=O)(=O)c1cc(Br)cc2c1N(C(=O)C1CC1)CC2)N1CCN(c2cccc(Cl)c2)CC1	.	.	.	.	-10%	6%
O=C(CCc1nnc(CCCCc2ccccc2)o1)NCCN1CCCCC1=O	-4%	-4%	21%	3%	-1%	.
Cc1sc2ncnc(NCC(O)c3ccccc3)c2c1C (centres undefined)	-10%	-1%	-3%	-9%	19µM*	.
C/C(=N\NC(=O)c1ccc(-n2cnnn2)cc1)c1ccc(Cl)cc1	-3%	-2%	?	10%	4%	.
CS(=O)(=O)c1ccc(C(=O)Nc2ccc(-c3nc4ccccc4[nH]3)cc2)cc1	2.5µM*	?	?	10%	2%	.
O=C1NC(=O)/C(=C/c2ccccn2)S1	17%	-3%	?	6%	?	.
Cc1ccc2oc(=O)c(/C=C(\O)c3ccccc3)nc2c1	-2%	0%	-13%	-5%	?	15%
COc1ccc(/C=N/NC(=O)CN(C)S(=O)(=O)c2ccc(NC(C)=O)cc2)cc1	-4%	-5%	9%	-3%	?	.
CCn1nc(C)cc1C(=O)Sc1ccc(C)cc1	-4%	-1%	0%	0%	17µM*	.
CC(=O)OCC(=O)N1N=C(c2ccc3ccccc3c2)CC1c1ccccc1 (centres undefined)	3.2µM*	?	21%	8%	-11%	22%
Nc1nnc(-c2ccc(Cl)cc2)s1	11%	19%	?	?	?	-15%
O=C(NC(NCc1cccnc1)C(Cl)(Cl)Cl)c1cccc2ccccc12 (centres undefined)	1%	-1%	?	-4%	0%	-9%
